Experimental data from the supplement of paper PMC7156485.
A number with no mark means an inactive call.

Each compound was assayed on TDF (assay: H1.0 immunofluorescence intensity relative to DMSO (% of DMSO); higher = stronger H1.0 induction, active = 120 or more). Conditions: concentration: 10 µM; 24 h.
Method in brief: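 H1.0 nuclear intensity or cell number is expressed as percent of the plate control, with the median of replicates taken. HCC1569 and TDF cells were treated with compounds at 10 µM for 24 h at 37 °C, in triplicate, then fixed and immunostained for H1.0 with DAPI as a nuclear stain. HCC1569 values were smoothed to correct for positional effects.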
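Also: TDF is a line of transformed human dermal fibroblasts of mesenchymal origin.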

SMILES	H1.0 immunofluorescence intensity
CCCCCC=CCC=CCC=CC=CC(O)CCCC(=O)O (racemic)	109
O=C(O)CN(CCOCCOCCN(CC(=O)O)CC(=O)O)CC(=O)O	90.3
O=C(OC1CC2CC3CC(C1)N2CC3=O)c1c[nH]c2ccccc12 (stereo not drawn) [Dolasetron]	102
CC1(C)CCC2=C(O1)c1ccccc1C(=O)C2=O [beta-Lapachone]	114
COc1ccnc(CS(=O)c2nc3cc(OC(F)F)ccc3[n-]2)c1OC.O.[Na+] (stereo not drawn)	95.7
C=CCc1ccccc1OCC(O)CNC(C)C.Cl (stereo not drawn) [Alprenolol.HCl]	90.6
Nc1nc2ccc(Cl)cc2c2nc(-c3ccco3)nn12	96
CN1CCN(CCCN2c3ccccc3Sc3ccc(C(F)(F)F)cc32)CC1.Cl.Cl [Trifluoperazine dihydrochloride]	107
COc1cc2ncnc(Nc3ccc(NC(=O)c4ccccc4)cc3)c2cc1OC [Aurora Kinase Inhibitor II]	111
N#Cc1c(N(CC(=O)[O-])CC(=O)[O-])sc(C(=O)[O-])c1CC(=O)[O-].[Sr+2].[Sr+2]	86.6
COc1ccc(C=C2c3ccccc3C(=O)c3ccccc32)cc1O [10-(3-hydroxy-4-methoxybenzylidene)-9(10H)-anthracenone]	189 (active)
COc1ccc2c(c1)c(CC(=O)Nc1ccc(NC(C)=O)cc1)c(C)n2C(=O)c1ccc(Cl)cc1 [N-(4-acetamidophenyl)indomethacinamide]	134 (active)
CCCCCC(O)C=CC1C(=O)C=CC1CC=CCCCC(=O)O (stereo not drawn) [Prostaglandin J2]	89.3
O=C1Nc2ccccc2C1=Cc1c(Cl)[nH]c2ccccc12 [Cdk1 Inhibitor]	149 (active)
COc1cc2c(c(OC)c1OC)-c1ccc(OC)c(=O)cc1C(NC=O)CC2 (stereo not drawn) [N-Formyl-Deacetylcolchicine]	91.7
CCCCCCCCCCCCCCCC(O)C(N)CO (racemic) [DL-erythro-Dihydrosphingosine]	108
COC(=O)c1ccc2c(c1)NC(=O)C2=C(Nc1ccc(N(C)C(=O)CN2CCN(C)CC2)cc1)c1ccccc1 [Vargatef]	84.3
Cc1nnc(SCC2=C(C(=O)[O-])N3C(=O)C(NC(=O)Cn4cnnn4)C3SC2)s1.[Na+] (stereo not drawn) [Cefazolin sodium]	87.2
COc1ccc(C2Sc3ccccc3N(CCN(C)C)C(=O)C2OC(C)=O)cc1.Cl (stereo not drawn) [Diltiazem hydrochloride]	93
CCOC(=O)c1ncn2c1CN(C)C(=O)c1cc(F)ccc1-2 [Flumazenil]	98.2
CN1C2CCC1CC(OC(=O)c1c[nH]c3ccccc13)C2 (stereo not drawn) [Tropisetron]	101
CCCCCC(=O)C=CC=CCC=CCC=CCCCC(=O)O [15-Ketoeicosatetraenoic acid]	94
CC(C)n1c(C=CC(O)CC(O)CC(=O)O)c(-c2ccc(F)cc2)c2ccccc21 (stereo not drawn) [Fluvastatin]	148 (active)
CCCCCC=CCC=CCC=CCC=CCCCC(=O)OC(CO)COC(=O)CCCCCCCCCCCCCCCCC (stereo not drawn) [1-Stearoyl-2-arachidonoyl-glycerol]	98.4
COc1c2ccoc2cc2oc(C)cc(=O)c12 [Visnagin]	94.7
O=S(=O)(O)C1CCNCC1 [Piperidine-4-sulphonic acid]	89
Cn1cnc2c(NCc3ccccc3)nc(NCCO)nc21 [Olomoucine]	98.6
CCCCCC(O)C=CC1OC(=O)CC(O)C1CC=CCCCC(=O)O (stereo not drawn) [11-Dehydro-thromboxane B2]	98.6
